The text below walks through data of the supplement of paper PMC6607015.

Molecules are shown by their SMILES. Counter-ions that a name gives are not always drawn.

Holding throughout (settings): compound concentration in added solution (µM; 5 µl added to 20 µl cells): 10; 18 h
Assay [1] has as its system A431. Briefly: LBPA endosome anti-LBPA integrated intensity (sum per cell), Z-score; higher = more LBPA staining. The method in brief:
(§1)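 After 18 h on 5 µl of 10 µM compound solution in duplicate 384-well imaging plates, HeLa MZ or A431 cells, seeded at 3,500 per well in 20 µl, were fixed with 4% PFA. They were then labelled with 6C4 anti-LBPA antibody, filipin, propidium iodide and CellTracker green, and four 20× fields were recorded per well. Integrated LBPA or filipin intensity per cell, whole-cell or within LBPA endosomes, came from MetaXpress segmentation and was normalised to Z-scores in AcuityXpress.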

Assay [2] relates to HeLa MZ. Described as above. The method in brief:
as §1

The subject of assay [3] is A431. Kind of assay: whole-cell filipin (free cholesterol) integrated intensity, Z-score; higher = more cholesterol staining. The gist of the method:
as §1

Assay [4] deals with HeLa MZ. Described as above. The gist of the method: as §1
The subject of assay [5] is A431. Briefly: filipin (cholesterol) integrated intensity within LBPA endosomes, Z-score; higher = more cholesterol in LBPA endosomes. The method in brief:
as §1

Assay [6] relates to HeLa MZ. The assay is described as above. The method in brief: as §1

As for `O=C(OCCOCCO)c1ccccc1Nc1cccc(C(F)(F)F)c1` [Etofenamate], the “LBPA endosome anti-LBPA integrated intensity (z-score)” value in assay [1] is -0.474; in assay [2], -0.295. Also, the “whole-cell filipin (z-score)” value in assay [3] is -0.883; in assay [4] it was -1.24. Moreover, the “filipin (z-score)” value was -0.564 in assay [5] and -0.692 in assay [6].

`Cc1ccccc1OCC(O)CO` (configuration not stated) [Mephenesin]: the “LBPA endosome anti-LBPA integrated intensity (z-score)” value in assay [1] was -0.324; in assay [2], 0.139. Moreover, the entries for the “whole-cell filipin (z-score)” value in assay [3] and in assay [4] were -0.27 and 0.183, respectively. The figures for the “filipin (z-score)” value in assay [5] and in assay [6] were -0.409 and -0.223, respectively.

Consider `Nc1ccc(/N=N/c2ccccc2)c(N)n1` [Phenazopyridine hydrochloride], for which the figures for the “LBPA endosome anti-LBPA integrated intensity (z-score)” value in assay [1] and in assay [2] were -0.183 and 0.466, respectively. The “whole-cell filipin (z-score)” value was -0.169 in assay [3] and -0.724 in assay [4]. For the same compound, the “filipin (z-score)” value in assay [5] is -0.32; in assay [6], -0.502.

Turning to `C[N+](C)(CCOc1ccccc1)Cc1ccccc1.O=C([O-])c1cc2ccccc2cc1O` [Bephenium hydroxynaphthoate], the “LBPA endosome anti-LBPA integrated intensity (z-score)” value is -0.418 in assay [1] and 0.146 in assay [2]. Further, the “whole-cell filipin (z-score)” value in assay [3] is -0.383; in assay [4], -0.145. Further, the “filipin (z-score)” value in assay [5] was -0.456; in assay [6], -0.371.

For `CCN(CC)CCNC(=O)c1ccc(N)cc1` [Procainamide hydrochloride], the results for the “LBPA endosome anti-LBPA integrated intensity (z-score)” value in assay [1] and in assay [2] were -0.492 and 0.0584, respectively. Also, the “whole-cell filipin (z-score)” value is -0.628 in assay [3] and 0.713 in assay [4]. The “filipin (z-score)” value in assay [5] is -0.428; in assay [6] it was -0.159.

Consider `C[C@@H](O)[C@H]1C(=O)N2C(C(=O)O)=C(S[C@@H]3CN[C@H](C(=O)N(C)C)C3)[C@H](C)[C@H]12` [Meropenem], for which the “LBPA endosome anti-LBPA integrated intensity (z-score)” value in assay [1] was -0.501; in assay [2], -0.52. Also, the results for the “whole-cell filipin (z-score)” value in assay [3] and in assay [4] were 0.0963 and -0.649, respectively. The “filipin (z-score)” value is -0.531 in assay [5] and -0.725 in assay [6].

For `CC(C)C(=O)c1c(C(C)C)nn2ccccc12` [Ibudilast], the “LBPA endosome anti-LBPA integrated intensity (z-score)” value in assay [1] is -0.434; in assay [2], -0.686. The “whole-cell filipin (z-score)” value in assay [3] is 0.153; in assay [4] it was -0.112. Also, the “filipin (z-score)” value in assay [5] is -0.402; in assay [6], -0.704.

In the case of `Cc1ccc(/C(=C\CN2CCCC2)c2ccccn2)cc1` [Triprolidine hydrochloride], the “LBPA endosome anti-LBPA integrated intensity (z-score)” value in assay [1] is -0.168; in assay [2], 0.494. In addition, the “whole-cell filipin (z-score)” value in assay [3] was -0.873; in assay [4], -0.689. Also, the “filipin (z-score)” value in assay [5] was -0.378; in assay [6] it was -0.0781.

With `Nc1ccccc1S(N)(=O)=O` [2-Aminobenzenesulfonamide], the “LBPA endosome anti-LBPA integrated intensity (z-score)” value in assay [1] is -0.461; in assay [2], -0.0157. The “whole-cell filipin (z-score)” value in assay [3] was -0.474; in assay [4], -0.217. The “filipin (z-score)” value was -0.417 in assay [5] and -0.589 in assay [6].

For `CN1CCC(=C2c3ccccc3CCc3sccc32)CC1` [Pizotifen malate], the “LBPA endosome anti-LBPA integrated intensity (z-score)” value amounted to 2.92 in assay [1] and 2.11 in assay [2]. For the same compound, the “whole-cell filipin (z-score)” value in assay [3] was 2.58; in assay [4], -0.0276. Besides, the “filipin (z-score)” value in assay [5] worked out at 2.82; in assay [6], 1.53.

In the case of `CCCCc1oc2ccccc2c1C(=O)c1cc(I)c(OCCN(CC)CC)c(I)c1` [Amiodarone hydrochloride], the “LBPA endosome anti-LBPA integrated intensity (z-score)” value in assay [1] stood at 1.78; in assay [2], 0.0569. For the same compound, the results for the “whole-cell filipin (z-score)” value in assay [3] and in assay [4] were 0.251 and 0.182, respectively. The entries for the “filipin (z-score)” value in assay [5] and in assay [6] were 2.45 and 1.95, respectively.

As to `Cc1nnc(SCC2=C(C(=O)O)N3C(=O)[C@@H](NC(=O)Cn4cnnn4)[C@H]3SC2)s1` [Cefazolin sodium salt], the “LBPA endosome anti-LBPA integrated intensity (z-score)” value was -0.481 in assay [1] and -0.611 in assay [2]. Moreover, the entries for the “whole-cell filipin (z-score)” value in assay [3] and in assay [4] were -0.424 and -0.218, respectively. Moreover, the “filipin (z-score)” value was -0.384 in assay [5] and -0.417 in assay [6].
